In the supplement of paper PMC9588786:
± gives the standard deviation of the averaged measurements.

test system: HT-1080; assay: relative cell viability with RSL3 co-treatment (fraction of control); higher = stronger protection from RSL3-induced ferroptosis (higher viability); settings: 10 µM
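Note: viability read as CCK-8 absorbance at 450 nm in cells co-exposed to the GPX4 inhibitor RSL3, relative to a 0.01% DMSO vehicle control.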

SMILES | relative cell viability
Cc1cc(Nc2cc(N3CCN(C)CC3)nc(Sc3ccc(NC(=O)C4CC4)cc3)n2)n[nH]1 [Tozasertib (VX-680, MK-0457)] | 0.71 ± 0.01
C=CCc1ccc(O)c(-c2ccc(O)c(CC=C)c2)c1 [Honokiol] | 0.85 ± 0.04
Cc1ccc(S(=O)(=O)/C=C/C#N)cc1 | 0.463 ± 0.042
CC(C)NC[C@@H](C(=O)N1CCN(c2ncnc3c2[C@H](C)C[C@H]3O)CC1)c1ccc(Cl)cc1 [Ipatasertib (GDC-0068)] | 0.697 ± 0.12
O=C(NOCC(O)CO)c1cc(Br)c(F)c(F)c1Nc1ccc(I)cc1F (stereo unspecified) | 0.897 ± 0.061
COc1cc(N2CCC(N)CC2)ccc1Nc1ncc(Cl)c(-c2c[nH]c3ccccc23)n1 | 0.24 ± 0.062
Cc1c(Cn2c(C)nc3c(C(=O)O)cc(N4CCOCC4)cc32)cccc1C(F)(F)F | 0.823 ± 0.045
COc1cc2ncnc(Nc3cccc(Cl)c3F)c2cc1OC(=O)N1CCN(C)C[C@H]1C | 0.617 ± 0.025
Cc1cc(Nc2ncc(Cl)c(Nc3ccccc3S(=O)(=O)C(C)C)n2)c(OC(C)C)cc1C1CCNCC1 [Ceritinib (LDK378)] | 0.513 ± 0.057
CCCNC(=O)Nc1ccc(Oc2ncnc3cc(OC)c(OC)cc23)cc1Cl | 0.757 ± 0.42
FC(F)(F)c1ccc(/C=C/c2nc(COc3ccc(CCCCn4ccnn4)cc3)co2)cc1 [Mubritinib (TAK 165)] | 0.653 ± 0.1
CNC(=O)c1cc(Oc2ccc(NC(=O)Nc3cc(C(C)(C)C)nn3-c3ccc4ncccc4c3)c(F)c2)ccn1 [Rebastinib (DCC-2036)] | 0.3 ± 0.085
CC(C)(C)c1cnc(CSc2cnc(NC(=O)C3CCNCC3)s2)o1 | 0.573 ± 0.05
N#Cc1ccc2[nH]c(O)c(-c3ccc(CN4CCOCC4)cn3)c2c1 | 0.75 ± 0.046
O=C(NCc1ccccc1)c1csc(Nc2ccncn2)n1 [Thiazovivin] | 0.557 ± 0.24
CCCS(=O)(=O)Nc1ccc(F)c(C(=O)c2c[nH]c3ncc(-c4ccc(Cl)cc4)cc23)c1F [Vemurafenib (PLX4032, RG7204)] | 0.323 ± 0.091
